# A number with no mark means an inactive call. Inconclusive results are not listed. Entries that show only a call come without a potency. Activity calls are given as the source filed them. Unless noted, calls follow the shape of the full dose curve.
# Assays:
# [1] = Nuclear factor erythroid 2-related factor 2/antioxidant responsive element (Nrf2/ARE) small molecule agonists: qHTS cell viability counter screen in human keratinocytes (AID 1919968; active = well fitted curve in the direction sought with a large enough effect in the repeat runs; an effect the other way counts as inactive or inconclusive; also: nearly all actives have a fitted effect of over 55% in size)
# Procedure, shortened: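 CellTiter-Fluor fluorescence, read 1 h after reagent, gave viability in the same wells as the ARE-luciferase assay. KeratinoSens cells (1,500/well) had 23 h compound exposure at 37 C/5% CO2 following 5 h plating.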
# [2] = Nuclear factor erythroid 2-related factor 2/antioxidant responsive element (Nrf2/ARE) small molecule agonists: luciferase reporter gene qHTS assay in human keratinocytes (AID 1919969); also: nearly all actives have a fitted effect of over 35% in size; also: potency is read from the fitted curve at half-maximal effect
# [3] = target: Gonadotropin-releasing hormone receptor (Homo sapiens) (UniProt P30968); assay: Human gonadotropin-releasing hormone receptor (GnRHR) small molecule agonists, calcium flux assay in GnRHR-HEK293 cells (AID 1920063); also: nearly all actives have a fitted effect of over 35% in size
# Chain of Gonadotropin-releasing hormone receptor (Homo sapiens) (P30968 whole entry, looked up): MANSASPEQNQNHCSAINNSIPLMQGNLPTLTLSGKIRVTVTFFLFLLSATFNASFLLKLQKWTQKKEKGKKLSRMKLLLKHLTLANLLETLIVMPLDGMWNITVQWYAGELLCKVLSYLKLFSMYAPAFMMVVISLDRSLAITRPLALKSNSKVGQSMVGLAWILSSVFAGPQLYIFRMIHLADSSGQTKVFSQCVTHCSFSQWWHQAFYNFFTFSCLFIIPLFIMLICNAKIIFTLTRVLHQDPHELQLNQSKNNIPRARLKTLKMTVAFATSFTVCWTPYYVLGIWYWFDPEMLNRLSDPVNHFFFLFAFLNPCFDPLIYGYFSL
# Procedure, shortened: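 Agonist mode: compounds at 15 concentrations, in triplicate, went onto calcium dye-loaded GnRHR-HEK293 cells. Intracellular calcium was then followed as 480/540 nm fluorescence at 1 s intervals over 3 min.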
# [4] = target: KiSS-1 receptor (Homo sapiens) (UniProt Q969F8); assay: Human kisspeptin (KISS1R) small molecule agonists, calcium flux assay in KISS1R-HEK293 cells (AID 1920064; active = well fitted curve in the direction sought with a large enough effect in the repeat runs; an effect the other way counts as inactive or inconclusive)
# Chain of KiSS-1 receptor (Homo sapiens) (Q969F8 whole entry, looked up): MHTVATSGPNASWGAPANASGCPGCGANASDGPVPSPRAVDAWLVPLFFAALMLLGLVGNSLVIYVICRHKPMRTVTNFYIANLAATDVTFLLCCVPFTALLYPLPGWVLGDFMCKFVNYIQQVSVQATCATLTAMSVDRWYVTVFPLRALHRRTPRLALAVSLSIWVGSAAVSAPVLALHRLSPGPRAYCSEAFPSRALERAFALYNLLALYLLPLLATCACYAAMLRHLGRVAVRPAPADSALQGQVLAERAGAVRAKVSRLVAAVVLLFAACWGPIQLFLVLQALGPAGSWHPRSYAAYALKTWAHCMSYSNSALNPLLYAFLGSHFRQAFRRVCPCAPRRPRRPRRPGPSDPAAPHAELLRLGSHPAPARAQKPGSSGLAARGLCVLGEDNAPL
# Procedure, shortened: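 Agonist mode: intracellular calcium rise tracked at 1 s intervals over 3 min (480/540 nm) immediately after compound addition to dye-loaded KISS1R-HEK293 stable cells. Each compound tested at 15 concentrations in triplicate.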
# [5] = G protein-coupled receptor (GPCR) small molecule agonists, calcium flux assay: HEK293 wild type cell line counter screen (AID 1920065)
# Procedure, shortened: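 Calcium flux counter screen: compound added in agonist mode at 15 concentrations in triplicate to dye-loaded parental HEK293 cells. Fluorescence (480/540) read kinetically for 3 min; ATP served as positive control.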
# [6] = p53 small molecule agonists, cell-based qHTS assay with human liver microsomes (AID 1963577);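 also: p53 response element beta-lactamase reporter cells with liver microsomes plus NADPH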
# Procedure, shortened: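 16 h, 37 C exposure of p53RE-bla cells to compounds with human liver microsomes and NADPH (0.5 mg/mL final each); detection via LiveBLAzer mixture, 2 h dark at room temperature.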
# [7] = p53 small molecule agonists, cell-based qHTS assay with rat liver microsomes (AID 1963578)
# Procedure, shortened: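 With rat liver microsomes and NADPH present (0.5 mg/mL final each), p53RE-bla cells are treated with compound for 16 h at 37 C. LiveBLAzer detection mixture is then applied for 2 h at room temperature in the dark.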
# [8] = p53 small molecule agonists, cell-based qHTS assay with human liver microsomes: qHTS cell viability counter screen (AID 1963579); also: nearly all actives have a fitted effect of over 45% in size
# Procedure, shortened: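 In this multiplexed counter screen, the reporter plates were subsequently treated with CellTiter-Glo so that cell viability, reflected by luminescence, could be recorded for p53RE-bla cells dosed 16 h with compounds under microsomal activation (HLM and NADPH).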
# [9] = p53 small molecule agonists, cell-based qHTS assay with rat liver microsomes: qHTS cell viability counter screen (AID 1963580); also: nearly all actives have a fitted effect of over 45% in size
# Procedure, shortened: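 Luminescent ATP readout (CellTiter-Glo, 30 min at room temperature) reports viability of p53RE-bla HCT-116 cells after 16 h at 37 C with test compounds under metabolic activation by rat liver microsomes and NADPH at 0.5 mg/mL final each.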
# [10] = p53 small molecule agonists, cell-based qHTS assay: qHTS cell viability counter screen (AID 1963581); also: nearly all actives have a fitted effect of over 45% in size
# Procedure, shortened: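 Counter screen read by CellTiter-Glo luminescence (ATP content, 30 min at room temperature), run in the same wells as the beta-lactamase reporter read. HCT-116 p53RE-bla cells saw compounds for 16 h at 37 C.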
# [11] = target: 5-hydroxytryptamine receptor 2A (Homo sapiens) (UniProt P28223); assay: 5-hydroxytryptamine receptor 2A (HTR2A) small molecule antagonists, cell-based qHTS assay (AID 1963586); also: nearly all actives have a fitted effect of over 45% in size
# Chain of 5-hydroxytryptamine receptor 2A (Homo sapiens) (P28223 whole entry, looked up): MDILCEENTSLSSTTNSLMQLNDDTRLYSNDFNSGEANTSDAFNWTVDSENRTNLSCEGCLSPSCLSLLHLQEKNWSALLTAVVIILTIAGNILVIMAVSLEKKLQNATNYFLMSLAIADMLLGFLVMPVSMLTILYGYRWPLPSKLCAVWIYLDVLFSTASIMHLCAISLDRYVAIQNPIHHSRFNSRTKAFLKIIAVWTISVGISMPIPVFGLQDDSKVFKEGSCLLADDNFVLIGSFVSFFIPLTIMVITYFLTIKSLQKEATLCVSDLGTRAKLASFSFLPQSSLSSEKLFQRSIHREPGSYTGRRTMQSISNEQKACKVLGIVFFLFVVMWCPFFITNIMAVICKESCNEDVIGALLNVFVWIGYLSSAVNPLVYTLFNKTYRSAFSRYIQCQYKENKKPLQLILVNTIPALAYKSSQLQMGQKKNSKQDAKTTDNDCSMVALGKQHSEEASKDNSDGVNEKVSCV
# Procedure, shortened: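 CHO cells stably expressing human HTR2A were plated for 18 h at 37 C, then loaded with calcium dye for 1 h. Compounds were preincubated 5 min at room temperature before DOI (4 nM solution) was added. Kinetic fluorescence was read for 3 min.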
# [12] = target: 5-hydroxytryptamine receptor 2A (Homo sapiens) (UniProt P28223); assay: 5-hydroxytryptamine receptor 2A (HTR2A) small molecule agonists, cell-based qHTS assay (AID 1963587); also: nearly all actives have a fitted effect of over 30% in size
# Procedure, shortened: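 HTR2A-CHO cells, plated 18 h at 37 C/5% CO2, dye-loaded 1 h at 37 C; compounds in DMSO added by pin tool (agonist mode). Intracellular calcium flux read as kinetic fluorescence on FDSS over 2 min at 1 s intervals.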
# [13] = target: Muscarinic acetylcholine receptor M1 (Homo sapiens) (UniProt P11229); assay: Cholinergic receptor muscarinic 1 (CHRM1) small molecule antagonists, cell-based qHTS assay (AID 1963588); also: nearly all actives have a fitted effect of over 40% in size
# Chain of Muscarinic acetylcholine receptor M1 (Homo sapiens) (P11229 whole entry, looked up): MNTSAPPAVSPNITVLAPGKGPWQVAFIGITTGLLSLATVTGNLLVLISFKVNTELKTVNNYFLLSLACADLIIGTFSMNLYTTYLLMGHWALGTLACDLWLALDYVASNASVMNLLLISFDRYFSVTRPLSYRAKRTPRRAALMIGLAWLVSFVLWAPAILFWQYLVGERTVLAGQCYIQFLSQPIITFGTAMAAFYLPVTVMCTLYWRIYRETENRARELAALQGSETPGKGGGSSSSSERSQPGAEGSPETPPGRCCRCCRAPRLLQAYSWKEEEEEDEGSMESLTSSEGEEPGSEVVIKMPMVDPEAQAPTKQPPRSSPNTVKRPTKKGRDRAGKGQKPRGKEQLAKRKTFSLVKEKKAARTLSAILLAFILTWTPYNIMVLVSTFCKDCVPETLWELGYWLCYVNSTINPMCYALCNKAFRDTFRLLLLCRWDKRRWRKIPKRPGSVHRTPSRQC
# Procedure, shortened: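 Compounds were tested at 15 concentrations in three independent runs. Dye-loaded CHRM1-CHO cells were exposed 5 min at room temperature before stimulation by acetylcholine added at 50nM. Intracellular calcium was read kinetically on FDSS for 3 min.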
# [14] = target: Muscarinic acetylcholine receptor M1 (Homo sapiens) (UniProt P11229); assay: Cholinergic receptor muscarinic 1 (CHRM1) small molecule agonists, cell-based qHTS assay (AID 1963589); also: nearly all actives have a fitted effect of over 35% in size
# Procedure, shortened: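 Agonist-mode calcium-flux screen: compounds at 15 concentrations, three independent runs, were pin-transferred onto dye-loaded human CHRM1-CHO cells. Fluorescence was then recorded kinetically every second over minutes.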
# [15] = cAMP Responsive Elements (CRE) small molecule agonists, cell-based qHTS assay (AID 1963590)
# Procedure, shortened: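 Agonist mode: compound added to CRE-bla HEK 293T cells (2,000/well, 18 h after plating) for 3 h at 37 C/5% CO2. Reporter activity detected via FRET beta-lactamase substrate, 2 h room-temperature loading.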
# [16] = target: Beta-2 adrenergic receptor (Homo sapiens) (UniProt P07550); assay: Adrenergic beta2 receptor (ADRB2) small molecule antagonists, cell-based qHTS assay (AID 1963592); also: series mostly up to about 92 µM; nearly all actives have a fitted effect of over 50% in size
# Chain of Beta-2 adrenergic receptor (Homo sapiens) (P07550 whole entry, looked up): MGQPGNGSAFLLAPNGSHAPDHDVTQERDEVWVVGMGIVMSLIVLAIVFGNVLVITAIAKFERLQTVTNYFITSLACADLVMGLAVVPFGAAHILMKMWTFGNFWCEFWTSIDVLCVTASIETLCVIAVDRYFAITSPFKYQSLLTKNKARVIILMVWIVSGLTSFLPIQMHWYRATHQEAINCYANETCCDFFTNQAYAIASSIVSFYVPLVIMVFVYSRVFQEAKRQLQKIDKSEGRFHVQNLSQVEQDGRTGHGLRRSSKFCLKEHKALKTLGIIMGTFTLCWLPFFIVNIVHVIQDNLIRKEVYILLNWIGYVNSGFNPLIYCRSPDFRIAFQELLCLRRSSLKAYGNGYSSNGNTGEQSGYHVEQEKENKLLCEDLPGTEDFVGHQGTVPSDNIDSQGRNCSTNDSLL
# Procedure, shortened: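 Assay format: CHO-ADRB2 cells, 18-20hr seeding at 37C/5% CO2, then compound plus 1nM isoproterenol agonist mix for 0.5hr RT. Homogeneous time-resolved fluorescence cAMP detection after 1hr, expressed as 665/615 nm ratio.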
# [17] = target: Beta-2 adrenergic receptor (Homo sapiens) (UniProt P07550); assay: Adrenergic beta2 receptor (ADRB2) small molecule agonists, cell-based qHTS assay (AID 1963593);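 also: CHO cells stably overexpressing human ADRB2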
# Procedure, shortened: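 CHO cells stably over-expressing ADRB2 were plated overnight at 37C, then dosed with compounds plus a stimulation mix containing 100uM IBMX and 25uM Ro-20-1724 for 0.5hr at room temperature. cAMP was measured by HTRF competition, 1hr.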
# [18] = target: D(2) dopamine receptor (Homo sapiens) (UniProt P14416); assay: Dopamine D2 receptor (DRD2) small molecule antagonists, cell-based qHTS assay (AID 1963595; active = well fitted inhibition curve with a large enough effect in the signal ratio in the repeat runs, with a control signal flat; the % refers to the signal ratio)
# Chain of D(2) dopamine receptor (Homo sapiens) (P14416 whole entry, looked up): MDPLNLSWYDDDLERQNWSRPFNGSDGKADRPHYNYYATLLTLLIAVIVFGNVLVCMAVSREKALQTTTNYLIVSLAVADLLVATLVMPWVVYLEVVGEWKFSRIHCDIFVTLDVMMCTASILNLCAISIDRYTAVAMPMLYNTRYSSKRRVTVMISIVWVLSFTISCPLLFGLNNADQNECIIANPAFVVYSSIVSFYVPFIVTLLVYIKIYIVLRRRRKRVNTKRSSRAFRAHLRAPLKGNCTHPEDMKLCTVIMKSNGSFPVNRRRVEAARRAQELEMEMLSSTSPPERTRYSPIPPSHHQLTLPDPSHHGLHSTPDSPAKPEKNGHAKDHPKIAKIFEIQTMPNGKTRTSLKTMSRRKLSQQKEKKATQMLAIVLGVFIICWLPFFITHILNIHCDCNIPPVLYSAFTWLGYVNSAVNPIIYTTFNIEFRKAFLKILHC
# Procedure, shortened: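 In this cell-based antagonist screen, compounds act for 10 min at room temperature before a 30 min challenge with 12 nM quinpirole and 200 nM NKH477. cAMP is quantified by HTRF competition in DRD2-HEK293 cells containing 0.1 mM Ro20-1724.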
# [19] = cAMP Responsive Elements (CRE) small molecule antagonists, cell-based qHTS assay (AID 1963591; active = well fitted inhibition curve with a large enough effect in the signal ratio in the repeat runs, not every such curve was filed as active; the % refers to the signal ratio)
# Procedure, shortened: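 Antagonist mode: compounds are added alongside the adenylyl cyclase activator NKH477 (0.25 uM final) to CRE-bla HEK293T cells for 3 h. LiveBLAzer FRET substrate, 2 h at room temperature, reports bla expression.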
# [20] = target: D(2) dopamine receptor (Homo sapiens) (UniProt P14416); assay: Dopamine D2 receptor (DRD2) small molecule agonists, cell-based qHTS assay (AID 1963594); also: nearly all actives have a fitted effect of over 35% in size
# Procedure, shortened: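 HEK293 cells stably expressing DRD2 were cultured 24 h at 37 C, then given Ro20-1724 (0.1 mM final) and compounds for 10 min at room temperature. NKH477 (200nM) was then added for 30 min. cAMP was read by HTRF.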
compound,measurement,setting,value
CCCS(=O)c1ccc2nc(NC(=O)OC)[nH]c2c1 (configuration not stated),Potency,[1],inactive
same,Potency,[2],inactive
same,Potency,[3],inactive
same,outcome,[4],inactive
same,outcome,[5],inactive
same,Potency,[6],inactive
same,Potency,[7],inactive
same,Potency,[8],inactive
same,Potency,[9],inactive
same,Potency,[10],inactive
same,Potency,[11],inactive
same,Potency,[12],inactive
same,Potency,[13],inactive
same,Potency,[14],inactive
same,Potency,[15],inactive
same,Potency,[16],inactive
same,Potency,[17],inactive
same,Potency,[18],inactive
O=C(Nc1cccc(C2=NCCN2)c1)Nc1cccc(C2=NCCN2)c1,"activity change, negative = cytotoxicity",[1],19.9% [at 19 µM]
same,"activity, positive = activation",[2],-4.28% [at 19 µM]
same,activity change,[3],"-0.181% [at 11.8 µM, stronger effect = higher value]"
same,activation,[4],-0.538% [at 15.8 µM]
same,activation,[5],2.04% [at 11.8 µM]
same,activation,[6],-0.295% [at 13.5 µM]
same,activation,[7],-1.12% [at 13.6 µM]
same,"activity change, negative = cytotoxicity",[8],1.91% [at 13.5 µM]
same,"activity change, negative = cytotoxicity",[9],0.748% [at 13.5 µM]
same,"activity change, negative = cytotoxicity",[10],-8.13% [at 13.5 µM]
same,"activity, negative = inhibition",[11],-37.2% [at 12.7 µM]
same,activation,[12],1.02% [at 15.9 µM]
same,"activity, negative = inhibition",[13],-4.67% [at 12.6 µM]
same,activation,[14],-0.0869% [at 15.8 µM]
same,activation,[15],-0.37% [at 19 µM]
same,"activity change, negative = inhibition",[19],-6.62% [at 18.9 µM]
same,Potency,[17],inactive
same,activation,[20],-15.4% [at 19 µM]
same,"activity change, negative = inhibition",[18],-4.58% [at 18.9 µM]
C/C(=N\O)c1ccc(OCC(=O)N2CCCCC2)cc1,Potency,[1],inactive
same,Potency,[2],11.9 µM (active)
same,Potency,[3],inactive
same,outcome,[4],inactive
same,outcome,[5],inactive
same,Potency,[6],inactive
same,Potency,[7],inactive
same,Potency,[8],inactive
same,Potency,[9],inactive
same,Potency,[10],inactive
same,Potency,[11],inactive
same,Potency,[12],inactive
same,Potency,[13],inactive
same,Potency,[14],inactive
same,Potency,[15],inactive
same,Potency,[19],inactive
same,Potency,[16],inactive
same,Potency,[17],inactive
same,Potency,[20],inactive
same,Potency,[18],inactive
NS(=O)(=O)c1ccc(Cl)c(S(N)(=O)=O)c1,Potency,[1],inactive
same,Potency,[2],inactive
same,Potency,[3],inactive
same,outcome,[4],inactive
same,outcome,[5],inactive
same,Potency,[6],inactive
same,Potency,[7],inactive
same,Potency,[8],inactive
same,Potency,[9],inactive
same,Potency,[10],inactive
same,Potency,[11],inactive
same,Potency,[12],inactive
same,Potency,[13],inactive
same,Potency,[14],inactive
same,Potency,[15],inactive
same,Potency,[16],inactive
same,Potency,[17],inactive
same,Potency,[20],inactive
O=C1CCCN1CCO,Potency,[1],inactive
same,Potency,[2],inactive
same,Potency,[3],inactive
same,outcome,[4],inactive
same,outcome,[5],inactive
same,Potency,[6],inactive
same,Potency,[7],inactive
same,Potency,[8],inactive
same,Potency,[9],inactive
same,Potency,[10],inactive
same,Potency,[11],inactive
same,Potency,[12],inactive
same,Potency,[13],inactive
same,Potency,[14],inactive
same,Potency,[16],inactive
same,Potency,[17],inactive
same,Potency,[20],inactive
same,Potency,[18],inactive
CC/C=C\CC/C=C/C(OCC)OCC,Potency,[1],inactive
same,Potency,[2],61.1 µM (active)
same,Potency,[3],inactive
same,outcome,[4],inactive
same,outcome,[5],inactive
same,Potency,[6],inactive
same,Potency,[7],inactive
same,Potency,[8],inactive
same,Potency,[9],inactive
same,Potency,[10],inactive
same,Potency,[11],inactive
same,Potency,[12],inactive
same,Potency,[13],inactive
same,Potency,[14],inactive
same,Potency,[15],inactive
same,Potency,[16],inactive
same,Potency,[17],inactive
same,Potency,[20],inactive
same,Potency,[18],inactive

# Source: PubChem BioAssay (Tox21)
